“And” between values parts separate entries of the source, which are not always exact repeats. Equal entries are not always repeated. Structures can show the parent of a compound that is named as a salt.
Tests used:
Assay in all cases: cell viability relative to vehicle control; higher = less cytotoxic
Settings in all cases: 10 µM
[1] = system: K562
How it was run: (§1)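 CRISPR-edited mutant clones and isogenic wild-type clones from four leukaemia lines were screened against Selleck bioactive, kinase and epigenetic probe libraries, with identity-inconsistent compounds excluded. Each compound was acoustically dispensed at a single 10 µM dose into 384-well plates holding 2000 cells in 50 µL medium per well. After 48 h the supernatant was removed and CellTiter-Glo luminescence was read. Viability was expressed as percent of the on-plate vehicle control and analysed in Genedata Screener.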

[2] = system: MARIMO
How it was run: as §1

[3] = system: MOLM14
How it was run: as §1

[4] = system: OCI-AML2
How it was run: as §1

Row | SMILES | cell viability ([1]; SRSF2 genotype: SRSF2 P95H/wt) | cell viability ([1]; SRSF2 genotype: SRSF2 wt/wt) [%] | cell viability ([2]; SRSF2 genotype: SRSF2 P95H/wt) [%] | cell viability ([2]; SRSF2 genotype: SRSF2 wt/wt) [%] | cell viability ([3]; SRSF2 genotype: SRSF2 P95H/wt) [%] | cell viability ([3]; SRSF2 genotype: SRSF2 wt/wt) [%] | cell viability ([4]; SRSF2 genotype: P95H/wt) [%] | cell viability ([4]; SRSF2 genotype: wt/wt) [%]
1 | O=C(NC(=O)c1c(F)cccc1F)Nc1ccc(OC(F)(F)C(F)OC(F)(F)F)c(Cl)c1 (stereo unspecified) [Novaluron] | 110% and 101% | 113 | 94.2 | 98.4 | 106 | 106 | 98.1 | 109
2 | CC(C)OC(=O)[C@H](C)N[P@](=O)(CO[C@H](C)Cn1cnc2c(N)ncnc21)Oc1ccccc1 [Tenofovir Alafenamide (GS-7340)] | 100% and 106% | 97.3 | 93.8 | 91.2 | 87 | 90.6 | 31.5 | 53.6
3 | Cc1c(N)nc(C(CC(N)=O)NCC(N)C(N)=O)nc1C(=O)NC(C(=O)NC(C)C(O)C(C)C(=O)NC(C(=O)NCCc1nc(-c2nc(C(=O)NCCC[S+](C)C)cs2)cs1)C(C)O)C(O[C@@H]1O[C@@H](CO)[C@@H](O)[C@H](O)[C@@H]1O[C@H]1O[C@H](CO)[C@@H](O)[C@H](OC(N)=O)[C@@H]1O)c1cnc[nH]1 (stereo partly specified) [Bleomycin sulfate] | 95.9% and 107% | 69.7 | 7.26 | 8.15 | 53.4 | 21.6 | 27 | 36.8
4 | CCO[C@H]1O[C@@H]2O[C@@]3(C)CC[C@H]4[C@H](C)CC[C@@H]([C@H]1C)[C@@]24OO3 [Arteether] | 68.2% and 63.3% | 69 | 62.3 | 64.4 | 69.8 | 45.7 | 55.5 | 52.5
5 | CC12NC(Cc3ccccc31)c1ccccc12 (single isomer, unassigned; (+)) [(+)-MK 801 maleate] | 92.8% and 93.5% | 93.2 | 85.7 | 91.7 | 91 | 91.5 | 86.7 | 99.1
6 | CC(O)(CS(=O)(=O)c1ccc(F)cc1)C(=O)Nc1ccc(C#N)c(C(F)(F)F)c1 (stereo unspecified) [Bicalutamide (Casodex)] | 95.5% and 101% | 106 | 95.4 | 102 | 98.7 | 98.8 | 93.8 | 91.8
7 | COc1cc([C@@H]2c3cc4c(cc3[C@H](O)[C@H]3COC(=O)[C@H]23)OCO4)cc(OC)c1O [4'-Demethylpodophyllotoxin] | 15.8% and 34.9% | 35.7 | 8.03 | 7.56 | 0.85 | 0.99 | 1.45 | 3.83
8 | COc1ccc2c(c1OC)CC1c3c(cc4c(c3-2)OCO4)CCN1C (stereo unspecified) [Crebanine] | 93.7% and 93.3% | 95.9 | 80.5 | 83 | 95.9 | 93.4 | 80.6 | 84.5
9 | CC(=O)O[C@H]1CC[C@H]2[C@@H]3CCC4=CC(=O)CCC4=C3C=C[C@]12C [Trenbolone acetate] | 98.4% and 111% | 98.9 | 87.2 | 96 | 83 | 102 | 114 | 101
10 | Cc1c(N[C@@H](c2nnc(-c3ccc(C#N)cc3)o2)[C@H](C)O)ccc(C#N)c1Cl | 87.6% and 86.2% | 100 | 88.4 | 96.5 | 88.9 | 100 | 100 | 102
11 | CCN1CCN(C(=O)Cc2ccc(Nc3ncc(F)c(Nc4ccc(C(=O)Nc5ccccc5Cl)cc4)n3)cc2)CC1 [Aurora A Inhibitor I] | 0.7% and 0.51% | 15.3 | 0.53 | 3.65 | 0.41 | 0.49 | 4.67 | 4.81
12 | CN(C)CCc1ccc(O)cc1 [Hordenine] | 104% and 106% | 103 | 108 | 106 | 101 | 109 | 107 | 94.8
13 | NC(=O)CN1CC(c2ccccc2)CC1=O (stereo unspecified) [Phenylpiracetam] | 94.8% and 94.3% | 97.6 | 102 | 96.9 | 99.8 | 98.1 | 101 | 103
14 | CC(C)(C)c1cc(C=C(C#N)C#N)cc(C(C)(C)C)c1O [Tyrphostin 9 (SF 6847)] | 14.4% and 18.5% | 18.5 | 23.8 | 23.8 | 17.7 | 12.2 | 5.2 | 11.5
15 | Cc1cc2c(C(C)C)c(O)c(O)c(C=O)c2c(O)c1-c1c(C)cc2c(C(C)C)c(O)c(O)c(C=O)c2c1O | 2.58% and 2.65% | 13.3 | 11.7 | 15.4 | 0.51 | 1.24 | 0.59 | 1.12
16 | COP(=O)(OC)SCn1c(=O)oc2cc(Cl)cnc21 [Azamethiphos] | 55.4% and 71.8% | 78.9 | 48.4 | 58.3 | 93.3 | 107 | 110 | 106
17 | CN1[C@@H]2CC[C@H]1C[C@@H](OC(=O)[C@H](CO)c1ccccc1)C2 [Hyoscyamine (Daturine)] | 104% and 93.5% | 91.9 | 104 | 107 | 99.2 | 102 | 95.4 | 113

Reference: the supplement of paper PMC10981050
